tim23-1 inh = growth inhibitors of tim23-1 mutant yeast; hit rate 1.3% among 330,000; S. cerevisiae tim23-1 growth, BacTiter-Glo luminescence, 24 h; inhibition, % at 20 µM;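 active = growth inhibition of the mutant yeast at or above 50%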;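 also: temperature-sensitive mutant grown at 25 °C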
ATG4B inhibitor = inhibitors of human ATG4B cysteine protease | ATG4B cleavage of LC3-PLA2, NBD-HPC fluorescence, 1 h | inhibition, % at 8.33 µM | AID 504462 | hit rate 0.51% among 340,000; in the data active = inhibition above about 40%
Target sequence (Q9Y4P1 whole entry, looked up): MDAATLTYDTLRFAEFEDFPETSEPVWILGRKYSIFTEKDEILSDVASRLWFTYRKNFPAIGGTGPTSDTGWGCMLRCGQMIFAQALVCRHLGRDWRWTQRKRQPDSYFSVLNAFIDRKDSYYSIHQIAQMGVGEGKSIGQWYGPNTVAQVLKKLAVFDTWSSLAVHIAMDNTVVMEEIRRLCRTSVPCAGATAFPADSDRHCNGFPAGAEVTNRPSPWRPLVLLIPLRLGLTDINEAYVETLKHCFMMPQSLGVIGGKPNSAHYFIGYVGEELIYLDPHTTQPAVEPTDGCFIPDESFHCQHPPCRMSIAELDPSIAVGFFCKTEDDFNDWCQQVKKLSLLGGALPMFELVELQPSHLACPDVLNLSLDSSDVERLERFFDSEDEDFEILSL
tim10-1 inh = growth inhibitors of tim10-1 mutant yeast; S. cerevisiae tim10-1 ts strain growth, BacTiter-Glo, 24 h; inhibition, % at 20 µM; hit rate 2.2% among 330,000;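 active = inhibition of at least 40%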;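 also: mutant grown at 25 °C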
PfHsp90 yeast 2 = inhibits growth of yeast expressing Plasmodium falciparum Hsp90. S. cerevisiae expressing PfHsp90, BacTiter-Glo ATP, 48 h; yeast lacking PDR1 and PDR3 efflux regulators. inhibition, % at 9.4 µM. hit rate 0.32% among 310,000. AID 504621;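 active = every replicate shows inhibition above about 80%, whatever the replicate mean, limit read from the data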
TIM10 inh = inhibits growth of TIM10 yeast strain; AID 463195; S. cerevisiae TIM10 strain growth, BacTiter-Glo luminescence, 24 h; inhibition, % at 10 µM; hit rate 1.4% among 330,000;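 active = inhibition of 40% or more at the single tested concentration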;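 also: wild-type TIM10 isogenic control strain grown at permissive 25 °C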
SKKanGAS inh = blocks kanamycin growth of S. pyogenes SKKanGAS strain; BacTiter-Glo, 6 h; inhibition, % at 7.5 µM; hit rate 1.3% among 300,000;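 active = mean replicate score, as percent of positive control median, at least 50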;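 also: strain carries kanamycin resistance gene driven by streptokinase promoter and grows in 40 µg/ml kanamycin; loss of luminescence reflects streptokinase promoter inhibition or plain growth inhibition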
tim10-1 conf = confirmation of tim10-1 mutant yeast growth inhibitors | shares compounds with tim10-1 inh | S. cerevisiae tim10-1 ts strain growth, BacTiter-Glo, 24 h | inhibition, % at 20 µM | hit rate 56% among 7,400 | AID 463213;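 active = inhibition of yeast growth at or above a set limit in either of two repeat tests at 20 µM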;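 also: tim10-1 mutant grown at permissive 25 °C to find synthetic lethal compounds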
Numbers stand for hits; – = inactive; · = no result given. This is a sample that favours compounds with a hit; in the whole collection about 4.7% have one here.

SMILES	tim23-1 inh	ATG4B inhibitor	tim10-1 inh	PfHsp90 yeast 2	TIM10 inh	SKKanGAS inh	tim10-1 conf
Cc1ccc(C(=O)O/N=C(\N)c2ccccn2)c(C)c1	–	–	54.2	–	–	–	62.7
O=C(CN1C(=O)/C(=C\C=C\c2ccccc2)SC1=S)Nc1ccc(F)cc1	–	–	40.1	–	–	–	–
CN1CCC(=NNC(=O)CN(c2cccc([N+](=O)[O-])c2)S(=O)(=O)c2ccccc2)CC1	–	–	–	–	–	–	·
COc1ccc(NC(=O)c2cccc(OS(=O)(=O)N(C)C)c2)cc1	–	–	–	–	–	–	·
COc1cc(S(=O)(=O)NC2CCCC2)c(OC)cc1C	–	–	–	–	–	–	·
Cc1ccc(S(=O)(=O)CCc2nnc(NC(=O)c3ccccn3)s2)cc1	–	–	44.3	–	–	–	–
Cc1oc2ccc(O)cc2c1C(=O)c1ccc([N+](=O)[O-])cc1	–	–	44.9	–	–	–	–
COc1ccc(C(=O)N/N=C(\C)c2ccc3c(c2)C2C=CCC2C(c2ccccc2)N3)cc1 (stereo not given)	·	–	·	–	·	·	·
COC(=O)C1=C(C(=O)OC)SC2(S1)C(C(=O)OC)=C(C(=O)OC)SC1=C2c2cc(C)ccc2NC1(C)C	–	–	–	–	–	–	·
Clc1ccc(-n2ncc3c(N4CCCCCC4)ncnc32)cc1	–	–	–	–	–	–	·
COc1cc(C)c(Br)cc1S(=O)(=O)NCc1cccs1	–	–	40.4	–	–	–	32.0
O=C1C=C(c2ccc3[nH]ccc3c2)CCC1	–	–	–	–	–	–	·
Oc1c(Cl)cc(Cl)cc1CNc1ccc(Br)cn1	–	–	54.6	–	–	–	63.2
O=C(NCCn1ccc2ccccc21)c1ccc(S(=O)(=O)N2CCCCC2)cc1	–	–	41	–	–	–	–
Cc1ccc(C(C)C)c(OCCCN2C(=O)NC(C)(C)C2=O)c1	–	–	42.7	·	–	–	–
Cc1nc(N2CCN(Cc3ccccc3)CC2)nc2c1CCC2	–	–	–	–	–	–	·
Cc1cc(C2(c3ccc(O)c(C)c3)C(=O)N(C)c3ccc(Br)cc32)ccc1O	–	–	–	–	–	–	·
CCc1cccc(NC(=O)CN(c2ccc(C)cc2)S(=O)(=O)c2c(C)noc2C)c1	–	–	48.8	–	–	–	36.4
Cc1cc(C)c(C(=O)N2CCCC(N3CCN(c4cccc(C(F)(F)F)c4)CC3)C2)o1 (stereo not given)	–	–	44.2	–	–	–	–
CSc1ccc(/C=C/C(=O)c2ccc(NC(C)=O)cc2)cc1	–	–	–	–	–	–	·
CC(Oc1ccc(Cl)cc1C(N)=O)C(=O)N1CCc2ccccc21 (stereo not given)	–	–	–	–	–	·	·
COc1ccc(NC(=S)c2ccc3ccccc3n2)cc1	–	–	56.3	–	–	–	–
CCCC(=O)Nc1ccc(C(=O)/C=C/c2ccc(SC)cc2)cc1	–	–	45	–	–	–	34
CC1CCN(C(=S)c2cn(Cc3cccc(F)c3)c3ccccc23)CC1	–	–	40.6	–	–	–	–
O=C(O)/C=C/C(=O)c1ccc2c(c1)CCc1ccccc1-2	–	–	58	96	–	–	54
SMILES	tim23-1 inh	ATG4B inhibitor	tim10-1 inh	PfHsp90 yeast 2	TIM10 inh	SKKanGAS inh	tim10-1 conf
O=C(NC1CCCCC1)N1CCN(c2nc(-c3ccccc3)cs2)CC1	–	–	45.5	–	–	–	–
COCCCNC(=O)c1c(N)n(/N=C/c2ccccn2)c2nc3ccccc3nc12	–	–	42	–	–	–	–
COc1ccc(-c2cc(-c3cc(F)ccc3O)[nH]n2)cc1OC	–	–	–	·	–	–	–
CCn1c(=O)c(C(=O)NNC(=O)c2cccc(Cl)c2)c(O)c2ccccc21	–	–	46	–	–	103	51
Cc1ccc(S(=O)(=O)n2nc(OC(=O)c3ccco3)cc2N)cc1	–	–	42	·	–	–	–
O=C(CN1C(=O)COc2ccccc21)NCC1CCCO1 (stereo not given)	–	–	–	–	–	–	·
Cc1nc2ccccc2c(=O)n1/N=C/c1ccccc1O	–	–	–	–	–	–	·
CCCCn1c(N)c(N(CC(C)C)C(=O)C2CCN(S(=O)(=O)c3ccc(C)cc3)CC2)c(=O)[nH]c1=O	–	–	–	–	–	–	·
COc1ccc(C(=O)OCC(=O)NCc2ccccc2)c(OC)c1OC	–	–	–	–	–	–	·
Cc1ccc(/C=N/NC(=O)Cn2nc(C)c([N+](=O)[O-])c2C)o1	–	–	–	–	–	–	·
CCCCc1cc(=O)oc2cc(OC(C)C(=O)NCc3ccccn3)c(Cl)cc12 (stereo not given)	–	–	41.3	–	–	–	–
COc1ccc(-n2c(Cc3cccn3C)nnc2SCC(=O)NCc2ccccc2Cl)cc1	–	–	–	–	–	–	·
Cc1cccc(N2CCN(C(=O)C3CCN(S(=O)(=O)c4cccc5nsnc45)CC3)CC2C)c1 (stereo not given)	–	–	40.3	–	–	–	–
CCn1c2ccccc2c2nnc(SCc3ccccc3)nc21	–	–	44.0	–	–	–	–
Cn1c(N2CCOCC2)nc(-c2ccccc2)c1-c1ccccc1	–	–	45.9	–	–	–	39.2
CC(C)(C)c1ccc(S(=O)(=O)CC(O)CSc2nc3c(cc2C#N)CCCC3)cc1 (stereo not given)	–	–	40.3	–	–	–	–
COC(CNC(=O)C(=O)Nc1cc2c3c(c1)CC(=O)N3CCC2)OC	–	–	–	–	–	–	·
COc1ccc(C2SCCN2S(=O)(=O)c2ccc(NC(C)=O)cc2)cc1 (stereo not given)	–	–	–	–	–	–	·
CCOC(=O)Cn1c2ccc(C)cc2c2nc(C)sc21	–	–	–	–	–	–	·
COc1cccc(C(=O)NCCSc2c(C)[nH]c3ccccc23)c1OC	–	–	–	–	–	–	·
C=CC(=O)Oc1ccc(N2Cc3ccccc3C2=O)cc1	–	–	60	·	–	–	68
C[C@@H]1CN([C@H](C)CO)C(=O)Cc2cc(NS(=O)(=O)c3ccc(Cl)cc3)ccc2O[C@H]1CN(C)Cc1ccc(C(F)(F)F)cc1	–	–	–	–	–	·	·
COc1ccc(F)cc1S(=O)(=O)n1nnc2ccccc21	–	–	50	–	–	–	41
CC(C)(C)C(=O)NC(=S)N1CCc2ccccc21	–	–	–	–	–	–	·
COc1ccc(NC(=O)Cc2nnc(SCC(=O)Nc3ccc(F)cc3)n2C)cc1	–	–	–	–	–	–	·
CCn1c(C)cc(O)c(C(=O)Nc2cccc(Cl)c2)c1=O	–	–	45	–	–	–	–
